Screens as filed in PubChem.
Hits are enriched below; roughly 5.9% of the tested compounds scored in any of these assays.
HSF1 inh = HSF1 inhibitors in luciferase reporter cells, primary screen, cell-based, NIH3T3, luminescence; NIH3T3-HGL HSE-luciferase, MG132-induced, luminescence 8 h; active compounds read low; activity change, negative = inhibition, % at 7.5 µM (by protocol); hit rate 0.77% among 300,000; AID 2098, 2009;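 active means more than half of replicate wells show activity change below -50%, luminescence cut by over half; inconclusive means some wells, but at most half, below -50%; inactive means no replicate well below -50%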;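 further: luciferase reports HSF-1 transcriptional activity via heat shock element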
HSP90 refold inh = HSP90 inhibitors, primary screen, cell lysate, luminescence. Heat shock protein HSP 90 (rabbit reticulocyte lysate; luciferase refolding). Rabbit reticulocyte lysate, luciferase refolding luminescence, 3 h. inhibition, % at 5.6 µM. hit rate 0.91% among 290,000. AID 1789, 2009;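 active means inhibition above the screen-wide mean plus 3 SD, computed separately per campaign, cut at about 16% in these data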;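 further: inhibitors lower the luminescence because luciferase stays unfolded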
AHR act = AHR activators, primary screen, cell-based, luminescence, luciferase reporter, human; Aryl hydrocarbon receptor (Homo sapiens), P35869; AHR-responsive luciferase reporter cells; activation, % at 5 µM; hit rate 2.5% among 320,000; in the data active means activation above about 47%
Target sequence (P35869 whole entry, looked up): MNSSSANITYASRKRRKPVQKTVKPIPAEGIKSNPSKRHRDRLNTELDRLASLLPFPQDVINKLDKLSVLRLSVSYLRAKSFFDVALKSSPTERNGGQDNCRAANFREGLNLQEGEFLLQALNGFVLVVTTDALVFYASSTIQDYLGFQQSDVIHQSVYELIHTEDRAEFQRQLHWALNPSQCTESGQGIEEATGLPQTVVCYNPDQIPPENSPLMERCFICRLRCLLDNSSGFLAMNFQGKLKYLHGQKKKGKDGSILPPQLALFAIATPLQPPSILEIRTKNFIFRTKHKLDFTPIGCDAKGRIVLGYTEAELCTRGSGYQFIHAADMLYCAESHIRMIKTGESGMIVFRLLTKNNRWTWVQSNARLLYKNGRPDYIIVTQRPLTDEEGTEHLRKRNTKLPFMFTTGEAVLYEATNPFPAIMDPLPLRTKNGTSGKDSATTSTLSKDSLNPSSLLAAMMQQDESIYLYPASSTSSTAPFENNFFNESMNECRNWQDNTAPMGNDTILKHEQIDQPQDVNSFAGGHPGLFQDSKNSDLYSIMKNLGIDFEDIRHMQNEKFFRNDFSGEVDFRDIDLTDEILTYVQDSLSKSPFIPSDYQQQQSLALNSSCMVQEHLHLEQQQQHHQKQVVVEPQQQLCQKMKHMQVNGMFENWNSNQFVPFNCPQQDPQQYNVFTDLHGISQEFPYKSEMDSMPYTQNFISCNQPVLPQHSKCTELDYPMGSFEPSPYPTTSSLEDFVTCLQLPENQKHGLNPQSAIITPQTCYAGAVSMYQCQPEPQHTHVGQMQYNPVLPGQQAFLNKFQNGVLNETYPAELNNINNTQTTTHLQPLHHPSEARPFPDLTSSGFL
DAX1 inh = DAX1 (NR0B1) inhibitors, primary screen, cell-based, HEK293, Gal4-DAX1, luciferase luminescence. Nuclear receptor subfamily 0 group B member 1 (Homo sapiens), P51843. hit rate 0.99% among 340,000. inhibition, % at 6.75 µM. HEK293 Gal4-DAX1 luciferase reporter. AID 504766, 2011;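 active means inhibition above the mean over all tested compounds plus 3 SD, cut at about 4.2% in these data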;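 further: inhibition shows as a rise in luminescence from relieved DAX1 repression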
HSF1 activator = HSF-1 activators, primary screen, NIH3T3-HGL cells, MG132 stress, luminescence, single point | NIH3T3-HGL HSF-1 luciferase reporter, 8 h; 100% = twice DMSO control signal | activation, % at 9 µM | hit rate 1.7% among 300,000 | AID 504408, 2011;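 active means mean replicate activation of at least 50% with a set share of replicates each reaching 50%; inconclusive means only one of those two conditions met; inactive means mean below 50% and too few replicates reaching it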
FXN GAA850 act = FXN promoter activators, primary screen, cell-based, luciferase luminescence, HEK293 lucGAA850; HEK293 lucGAA850 FXN promoter luciferase reporter, 24 h; percent of 10 µM SAHA response; activation, % at 6 µM; hit rate 0.56% among 360,000; AID 540364, 2011;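 active means activation above the average of all compounds screened plus 3 SD, cutoff fixed separately per campaign, cut at about 7.5% in these data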
Large screens that a line does not name were inactive.

COc1ccc(Nc2nc(C)cc(C)c2C#N)cc1	AHR act 65
O=C(CSc1n[nH]c(=O)[nH]c1=O)NC1CCCCC1	HSP90 refold inh 16.8
CCCCN(C(=O)c1cccc(S(=O)(=O)N(C)c2ccc(C)cc2)c1)c1c(N)n(CC(C)C)c(=O)[nH]c1=O	none (no result: HSF1 inh, HSP90 refold inh, AHR act, HSF1 activator)
COc1ccc(Nc2nc3ccccc3c(=O)s2)c(OC)c1	none
COC(=O)c1cc(OC)c(OC)cc1NCC(=O)Nc1ccc(OC)c(OC)c1	AHR act 72
CCOC(=O)CC(NS(=O)(=O)c1ccc2[nH]cc(C(=O)O)c(=O)c2c1)c1ccc(OCC)c(OC)c1 (stereo not given)	HSF1 activator 88
CCCN1C(=O)CC(=O)N=C1SCC(=O)Nc1ccccc1F	none (no result: HSF1 inh, HSP90 refold inh, HSF1 activator)
COc1ccc(NC(=O)COc2ccc(-c3nn(C)c(=O)c4ccccc34)cc2)cc1	HSF1 inh -82.7
COc1cc(NC(=O)c2cccc([N+](=O)[O-])c2)ccc1NC(=O)c1ccco1	none
CC(C)(C)Cc1nnc(NC(=O)CCC2CCCCC2)s1	none
COC(C[C@H]1O[C@H]1[C@@H](O)[C@@H](C)OCc1ccccc1)OC	none (no result: HSP90 refold inh, AHR act)
COc1ccc(-c2[nH]c(-c3cccc(OC)c3)nc2SCC(=O)NCc2ccco2)cc1	AHR act 77.4 (no result: HSF1 inh, HSF1 activator)
Cc1ccc2nc(-c3ccc(SCC(=O)N4CCc5ccccc54)nc3)[nH]c2c1	AHR act 59, HSF1 activator 102
COc1ccc2nc(NC(=O)c3ccccc3[N+](=O)[O-])sc2c1	DAX1 inh 4.4
COc1ccc2nc(-c3cccc(N)c3)[nH]c2c1	none
COc1ccc(/C=C2\CCCC3C2=NN(C(=O)COC(=O)CNC(=O)c2ccccc2)C3c2ccc(OC)cc2)cc1 (stereo not given)	HSF1 inh inconclusive
C#Cc1ccc([C@H]2C=C(C(=O)OCC=C)O[C@@H](OCc3ccc(CO)cc3)C2)cc1	none (no result: HSP90 refold inh)
Cc1ccsc1C(=O)NNC(=O)CCN1CCN(c2ccccc2)CC1	none (no result: HSP90 refold inh)
N#C/C(=C/c1ccc([N+](=O)[O-])cc1)C(=O)Nc1ccccc1O	AHR act 68
CSc1nc2[nH]c3c(c2c2ncnn12)CCCC3	AHR act 47.2
CCOc1ccccc1-c1nc(C(N)=O)c2[nH]c(=O)n(-c3ccc(F)cc3)c2n1	AHR act 72.3
Cc1cccc(N2CCN(Cc3nc(-c4ccccc4Cl)oc3C)CC2)n1	HSF1 inh -60
COc1cccc(C(=O)Nc2ccc3[nH]ncc3c2)c1	AHR act 52
CC(=NCCCn1ccnc1)C1=C(O)c2ccccc2C1=O	none
Cc1ccc(Nc2ncnc3c2oc2ccccc23)cc1	AHR act 53.6, DAX1 inh 4.3
Cc1cc2cccc(C)c2nc1SCC(=O)NNC(=O)c1ccco1	AHR act 51.9
CSc1cccc(NC(=S)NC(=O)CCc2ccccc2)c1	AHR act 54
Cc1cc(=O)oc2cc(OC(C)C(=O)NCC3CCC(C(=O)O)CC3)ccc12 (stereo not given)	none
O=C(O)CNC(=O)/C(=C\c1ccc2c(c1)OCO2)NC(=O)c1ccc(Br)cc1	none (no result: DAX1 inh)
O=S(=O)(NCCS(=O)(=O)N1CCN(c2ccc(F)cc2)CC1)c1ccccc1	none (no result: HSF1 inh, HSP90 refold inh, AHR act, HSF1 activator)
Cn1cc([N+](=O)[O-])c(C(=O)Nc2nccs2)n1	HSF1 activator 77
Cc1ccc(NC(=O)CN(C)C(=O)Cc2ccc(Cl)c(Cl)c2)cc1	none
O=C1NC(=O)N(C2CCCCC2)CC1Br (stereo not given)	none (no result: HSF1 inh, HSP90 refold inh, AHR act, HSF1 activator)
CC(C)(C)c1ccc(C(=O)Nc2ccccc2Cl)cc1	DAX1 inh 5.0
COC(=O)CNC(=O)CCc1nnc(C2(c3ccc(Cl)cc3)CCC2)o1	DAX1 inh 4.4
CCN(CC)C(=O)c1ccc2c(c1[N+](=O)[O-])C(=O)c1ccccc1C2=O	AHR act 77.7 (no result: DAX1 inh, FXN GAA850 act)
COCCOc1ccc(C(F)(F)F)cc1NC(=O)c1ccc(C)cc1	none
O=S1(=O)CCOCCN1Cc1ccc(Cl)cc1Cl	none (no result: DAX1 inh, FXN GAA850 act)
CCN(Cc1ccccc1)C(=O)c1ccc2c(=O)n3c(nc2c1)CCC3	none (no result: HSP90 refold inh)
Brc1ccc2c(c1)CN1CCCC1=N2	none
CC1(C)Cc2nc3sc(C(=O)NCCCO)c(N)c3cc2CS1	DAX1 inh 5.0
O=S(=O)(Nc1ccc(-c2nc3cccnc3s2)cc1)c1cc(F)ccc1F	none
CC(Sc1nccn1C)C(=O)c1ccc(Br)cc1 (stereo not given)	none
CCOC(=O)c1c(C)[nH]c(C(=O)OCC(=O)Nc2cc(C)ccc2OC)c1C	none
Cc1cc(C(=O)N2CCC(C)(C(=O)NS(=O)(=O)C3CC3)C2)n(C(C)(C)C)n1 (stereo not given)	none (no result: HSF1 inh, HSP90 refold inh, AHR act, DAX1 inh, HSF1 activator)
CC(OC(=O)CSCC(=O)Nc1ccc(Cl)cc1)C(=O)N(C)Cc1ccccc1 (stereo not given)	none (no result: HSF1 inh, HSP90 refold inh, AHR act, HSF1 activator)
CCc1nc2c(OCC(=O)c3ccc(Cl)cc3Cl)cccn2c1N(C=O)Cc1ccccc1	none (no result: HSF1 inh, HSP90 refold inh, AHR act, DAX1 inh, HSF1 activator)
COc1ccc(S(=O)(=O)Nc2ccccc2Cl)cc1NC(C)=O	none
COCCNC(=O)CCC(=O)NNc1nc2ccccc2c2nc(-c3ccccc3)nn12	AHR act 60.5
COc1ccc(N(C)S(=O)(=O)c2ccc(Cl)c(C(=O)NCCc3ccc(Cl)cc3)c2)cc1	none (no result: HSF1 inh, HSF1 activator)
COc1ccc(CCc2nnc(CCC(=O)NCC3CCCO3)o2)cc1 (stereo not given)	none
CC(OC(=O)c1ccc(NC(=O)CC#N)cc1)C(=O)NC(=O)NC1CCCCC1 (stereo not given)	none
CC(C)(C)C(=O)N1CCN(CCN2C(=O)c3cccc4cccc(c34)C2=O)CC1	HSF1 inh -53
OCCNC(=S)Nc1ccc(Oc2ccccc2)cc1	none
N/C(=N\OC(=O)c1ccc(Br)o1)c1cccnc1	AHR act 52.7
CCN1CCN(C(=O)c2ccc(Cl)c(S(=O)(=O)N(C)c3ccccc3)c2)CC1	DAX1 inh 6.0 (no result: HSF1 inh, HSP90 refold inh, HSF1 activator)
Cc1csc(-c2cnn(-c3ccccc3)c2NC(=O)c2cccc(C(F)(F)F)c2)n1	HSF1 activator 81
CCOC(=O)CCS(=O)(=O)c1nc(-c2ccccc2)cc(C(F)(F)F)n1	HSF1 inh inconclusive
CN(C(=O)c1cccc(NC(=O)Cc2ccc(NC(=O)C3CCCN(C(=O)C4CCC4)C3)cc2)c1)C1CCCC1 (stereo not given)	none (no result: HSF1 inh, HSP90 refold inh, AHR act, HSF1 activator)
O=C1C(c2ccnc3ccccc23)=C(O)c2ccccc21	AHR act 54
CC(C)CCOc1cccc(OCC(=O)Nc2ccncc2)c1	none
